# Assay results as given in PubChem BioAssay (NCATS).
# Records with an inconclusive call do not appear. Where a call stands in place of a potency, no number is given. Activity calls are given as the source filed them. Unless noted, calls come from the whole dose curve; as a rule, active = well fitted curve in either direction with a large enough effect (not every such curve was filed as active); inconclusive = small, poorly fitted or top-dose-only effect, or another doubt; inactive = flat fitted curve, though single readings scatter.
# Legend:
# [1] = AP1 Signaling Pathway (AID 357);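 note: ME-180 reporter cells stimulated with EGF at its EC50 level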
# How it was run: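 Beta-lactamase reporter under AP-1 response element, ME-180 background. Stimulus: EC50 EGF. Compound exposure 5 h, 37 °C. Detection: CCF4, 2.5 h RT, 460/530 nm. Values: AC50 from titration.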
# [2] = target: Cytochrome P450 1A2 (Homo sapiens) (UniProt P05177); experiment: p450-cyp1a2 (AID 410; calls by dose curve; note: potency is the fitted concentration of half-maximal effect)
# Sequence of Cytochrome P450 1A2 (Homo sapiens) (P05177 whole entry, looked up): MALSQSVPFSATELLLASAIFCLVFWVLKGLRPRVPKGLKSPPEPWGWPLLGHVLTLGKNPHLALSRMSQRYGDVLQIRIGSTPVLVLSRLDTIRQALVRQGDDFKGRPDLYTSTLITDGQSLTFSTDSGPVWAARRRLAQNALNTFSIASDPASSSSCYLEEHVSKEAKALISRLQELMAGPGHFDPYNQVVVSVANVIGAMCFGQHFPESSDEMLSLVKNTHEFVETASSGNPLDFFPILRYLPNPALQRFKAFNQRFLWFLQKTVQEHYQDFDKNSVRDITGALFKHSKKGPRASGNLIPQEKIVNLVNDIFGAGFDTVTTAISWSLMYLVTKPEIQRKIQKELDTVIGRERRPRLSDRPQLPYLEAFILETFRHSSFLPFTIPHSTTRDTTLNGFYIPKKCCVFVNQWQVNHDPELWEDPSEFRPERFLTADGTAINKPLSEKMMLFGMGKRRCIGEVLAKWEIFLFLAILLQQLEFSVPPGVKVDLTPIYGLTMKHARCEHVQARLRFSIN
# How it was run: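 Luminescent demethylation readout: Luciferin-ME (100uM, equal to Km) turned over by 20nM CYP1A2 for 60 min at room temperature after NADPH regeneration addition, following 10 min compound preincubation. Normalization used 57 uM furafylline as full inhibition.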
# [3] = NFAT Signaling Pathway (AID 444); conditions: Jurkat NFAT-bla M1, carbachol, beta-lactamase ratio, 5 h; at 17.2 µM (top of the series) unless noted;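 note: carbachol stimulus at about its EC50 of 1 µM final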
# How it was run: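 Jurkat cells carrying an NFAT-driven β-lactamase reporter and co-transfected muscarinic M1 receptor were treated with compound plus carbachol (1 uM final, an EC50 level) for 5 h at 37 °C. CCF4 loading followed for 1 h at RT; 460/530 nm ratio gave %activity.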
# [4] = Stat Signaling Pathway (AID 446);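 note: ME-180 cervical cancer cells given 40 pM IL-6 alongside compound; SIE-controlled beta-lactamase reporter measured as 460/530 nm FRET emission ratio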
# How it was run: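 Overnight-plated ME-180 cells bearing a STAT Inducible Element beta-lactamase reporter; 5 h co-exposure to compound and 40 pM IL-6; values normalized to 300 pM IL-6 and 125 nM JAK inhibitor controls.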
# [5] = target: Glucocorticoid receptor (Homo sapiens) (UniProt P04150); experiment: GR-GFP Redistribution (AID 450;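 active = compounds whose dose series gives a full or clear partial fitted curve of increased nuclear translocation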; note: potency is the fitted concentration of half-maximal effect); conditions: U2OS GR-GFP nuclear translocation, laser cytometry, 2 h
# Sequence of Glucocorticoid receptor (Homo sapiens) (P04150 whole entry, looked up, the tested form may be a part): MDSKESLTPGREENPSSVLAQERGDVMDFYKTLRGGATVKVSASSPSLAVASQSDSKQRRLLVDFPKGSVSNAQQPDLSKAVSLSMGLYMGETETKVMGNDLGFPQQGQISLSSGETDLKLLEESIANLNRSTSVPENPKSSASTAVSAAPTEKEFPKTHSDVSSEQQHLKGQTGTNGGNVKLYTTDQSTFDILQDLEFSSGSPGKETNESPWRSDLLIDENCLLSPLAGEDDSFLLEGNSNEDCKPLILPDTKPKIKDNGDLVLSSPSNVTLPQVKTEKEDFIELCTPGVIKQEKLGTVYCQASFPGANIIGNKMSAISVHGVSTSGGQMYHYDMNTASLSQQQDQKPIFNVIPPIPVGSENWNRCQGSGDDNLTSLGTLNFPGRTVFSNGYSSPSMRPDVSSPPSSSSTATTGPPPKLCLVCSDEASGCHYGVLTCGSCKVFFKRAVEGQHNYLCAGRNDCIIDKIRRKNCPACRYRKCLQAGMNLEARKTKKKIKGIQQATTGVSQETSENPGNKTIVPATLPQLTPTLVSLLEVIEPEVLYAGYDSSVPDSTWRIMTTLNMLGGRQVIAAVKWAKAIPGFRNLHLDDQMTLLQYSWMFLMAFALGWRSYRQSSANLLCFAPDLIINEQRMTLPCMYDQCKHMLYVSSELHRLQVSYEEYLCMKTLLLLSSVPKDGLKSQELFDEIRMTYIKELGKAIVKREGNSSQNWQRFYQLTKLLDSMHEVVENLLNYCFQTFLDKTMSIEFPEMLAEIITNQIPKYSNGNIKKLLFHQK
# [6] = target: Mitogen-activated protein kinase 10 (Mus musculus) (UniProt Q61831); experiment: JNK3 AlphaScreen Assay (AID 530);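 note: kinase came from lysate of stimulated human HepG2 cells; signal reports phosphorylation of biotinylated GST-cJun 1-79 at Ser73 with 10 µM ATP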
# How it was run: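 Phosphorylation of biotinylated GST-cJun(1-79) at Ser73 is measured by AlphaScreen proximity luminescence. Enzyme is JNK3 in HepG2 lysates activated with interleukin-1beta and tumor necrosis factor alpha; ATP is 10 uM final.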
# [7] = target: 3',5'-cyclic-AMP phosphodiesterase 4B (Homo sapiens) (UniProt Q07343); experiment: qHTS Assay for Inhibitors of PDE-IV (AID 607; active = well fitted activation curve with a large enough effect in the main read-out, with a control signal flat, not every such curve was filed as active)
# Sequence of 3',5'-cyclic-AMP phosphodiesterase 4B (Homo sapiens) (Q07343 whole entry, looked up): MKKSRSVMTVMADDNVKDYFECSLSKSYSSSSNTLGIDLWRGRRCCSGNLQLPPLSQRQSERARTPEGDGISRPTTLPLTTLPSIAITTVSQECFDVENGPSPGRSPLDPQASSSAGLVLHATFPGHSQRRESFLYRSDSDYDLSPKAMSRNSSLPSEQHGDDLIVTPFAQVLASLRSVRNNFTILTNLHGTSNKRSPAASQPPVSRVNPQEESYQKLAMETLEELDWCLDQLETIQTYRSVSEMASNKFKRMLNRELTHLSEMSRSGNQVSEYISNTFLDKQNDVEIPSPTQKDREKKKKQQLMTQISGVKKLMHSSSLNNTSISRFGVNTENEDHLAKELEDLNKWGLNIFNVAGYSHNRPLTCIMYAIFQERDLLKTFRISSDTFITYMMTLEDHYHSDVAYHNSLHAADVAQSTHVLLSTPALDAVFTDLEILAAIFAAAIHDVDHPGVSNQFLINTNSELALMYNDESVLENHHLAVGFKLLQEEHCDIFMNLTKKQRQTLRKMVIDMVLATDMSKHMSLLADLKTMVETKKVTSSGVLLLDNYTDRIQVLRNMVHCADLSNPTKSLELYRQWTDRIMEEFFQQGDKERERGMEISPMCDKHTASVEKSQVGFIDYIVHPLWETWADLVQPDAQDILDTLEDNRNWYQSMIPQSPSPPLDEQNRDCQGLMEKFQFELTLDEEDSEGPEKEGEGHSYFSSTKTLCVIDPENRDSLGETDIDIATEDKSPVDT
# How it was run: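 Live HEK293 cells with a modified cyclic nucleotide-gated (CNG) channel report intracellular cAMP via membrane-potential dye fluorescence (ex 535/em 590 nm). Endogenous PDE-IV was targeted. Compounds were tested at up to 22.9 uM final; RO 20-1724 100 uM served as control.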
# [8] = qHTS Assay for Lipid Storage Modulators (AID 1519; calls by dose curve); conditions: Drosophila S3 cells, BODIPY lipid droplet/cell ratio, laser cytometry, cells loaded with oleic acid; for activity change, negative = inhibition: at 25.7 µM (top of the series)
# How it was run: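 Cells seeded at 5,000 per well were treated with compounds over a concentration series and loaded with oleic acid (400 uM, as added). Lipid droplet fluorescence (488 nm excitation, 500-530 nm channel) was read by laser-scanning cytometry and normalized to 20 uM Triacsin C.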
# [9] = target: Luciferin 4-monooxygenase (Photinus pyralis) (UniProt P08659); experiment: Biochemical firefly luciferase enzyme assay for NPC (AID 624030; active = well fitted curve in the direction sought with a large enough effect; an effect the other way counts as inactive or inconclusive;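 note: purified P. pyralis luciferase at 10 nM with luciferin and ATP substrate; nearly all actives have a fitted effect of over 70% in size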)
# Sequence of Luciferin 4-monooxygenase (Photinus pyralis) (P08659 whole entry, looked up): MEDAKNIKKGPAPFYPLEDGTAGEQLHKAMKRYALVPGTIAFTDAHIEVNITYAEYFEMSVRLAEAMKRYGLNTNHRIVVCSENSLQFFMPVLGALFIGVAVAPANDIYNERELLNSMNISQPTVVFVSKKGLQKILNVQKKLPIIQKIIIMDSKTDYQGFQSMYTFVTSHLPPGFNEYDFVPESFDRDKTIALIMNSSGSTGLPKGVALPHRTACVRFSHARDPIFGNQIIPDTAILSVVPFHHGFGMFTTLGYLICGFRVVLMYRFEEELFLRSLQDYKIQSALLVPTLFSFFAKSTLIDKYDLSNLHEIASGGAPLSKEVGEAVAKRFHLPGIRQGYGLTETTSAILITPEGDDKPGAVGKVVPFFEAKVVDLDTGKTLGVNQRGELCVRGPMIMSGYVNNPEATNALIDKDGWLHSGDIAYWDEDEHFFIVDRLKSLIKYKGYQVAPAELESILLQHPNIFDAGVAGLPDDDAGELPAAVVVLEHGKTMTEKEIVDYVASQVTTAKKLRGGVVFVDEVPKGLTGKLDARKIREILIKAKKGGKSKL
# How it was run: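 Counter-screen for direct inhibition of the luciferase enzyme by approved-drug library compounds, run at 10 nM enzyme in 50 mM Tris acetate (final). Luminescence was read within 5 min of enzyme-buffer addition and normalized to PTC124 versus DMSO (0%).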
# [10] = S16 Schwann cell viability assay (CellTiter-Glo assay) (AID 624031; active = well fitted curve in the direction sought with a large enough effect; an effect the other way counts as inactive or inconclusive;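 note: native untransfected S16 rat Schwann cells; cellular ATP luminescence as a viability measure; nearly all actives have a fitted effect of over 70% in size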)
# How it was run: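 Parental S16 cells, 24 h compound, 37 °C. ATP-luminescence viability; DMSO = 0% activity, empty wells as reference; curves classified by fit quality and efficacy.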
# [11] = S16 Schwann cell PMP22 intronic element beta-lactamase assay (AID 624044; calls by dose curve; note: nearly all actives have a fitted effect of over 15% in size)
# How it was run: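 Beta-lactamase reporter under a PMP22 intronic regulatory element in stable S16 rat Schwann cells; 24 h compound exposure. 460 nm blue signal normalized between DMSO (0%) and potassium clavulanate, with 535 nm FRET tracking viability; curves classed by r2 and response.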
# [12] = qHTS profiling for inhibitors of Plasmodium falciparum proliferation (AID 504749; active = well fitted curve in the direction sought with a large enough effect; an effect the other way counts as inactive or inconclusive; note: nearly all actives have a fitted effect of over 60% in size); conditions: P. falciparum in erythrocytes, SYBR Green DNA, 72 h, at 12.8 µM (top of the series)
# How it was run: (§1)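 Quantitative HTS: compounds pinned into medium, infected erythrocytes added (0.3% parasitemia, 2.5% hematocrit), 72 h culture at 37 C under 5% CO2. Saponin/Triton lysis with SYBR Green I, overnight RT, then fluorescence read.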
# C2A = experiment: as above; conditions: P. falciparum in erythrocytes, SYBR Green DNA, 72 h; series mostly up to 12.8 µM
# How it was run: as §1
# CP217 = experiment: as above; conditions: P. falciparum in erythrocytes, SYBR Green DNA, 72 h; series mostly up to 12.8 µM
# How it was run: as §1
# CP250 = experiment: as above; conditions: P. falciparum in erythrocytes, SYBR Green DNA, 72 h; series mostly up to 12.8 µM
# How it was run: as §1
# FAB9 = experiment: as above; conditions: P. falciparum in erythrocytes, SYBR Green DNA, 72 h; series mostly up to 12.8 µM
# How it was run: as §1
# JCK = experiment: as above; conditions: P. falciparum in erythrocytes, SYBR Green DNA, 72 h; series mostly up to 12.8 µM
# How it was run: as §1
# SC27B = experiment: as above; conditions: P. falciparum in erythrocytes, SYBR Green DNA, 72 h; series mostly up to 12.8 µM
# How it was run: as §1
# [13] = target: Glucocorticoid receptor (Homo sapiens) (UniProt P04150); experiment: GR-EFC Redistribution (AID 451; calls by dose curve; note: potency is the fitted concentration of half-maximal effect); conditions: CHO-K1 GR-EFC translocation, beta-gal luminescence, 2 h
# How it was run: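 CHO-K1 cells stably expressing nuclear-localized β-gal enzyme acceptor and GR fused C-terminally to the enzyme donor fragment; ligand-driven nuclear translocation restores β-gal by complementation. Compounds titrated up to 46 uM final, 2 h at 37 °C; luminescence read.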
# [14] = target: Ubiquitin carboxyl-terminal hydrolase 1 (Homo sapiens) (UniProt O94782); experiment: Inhibitors of USP1/UAF1: Pilot qHTS (AID 504865; active = well fitted curve in the direction sought with a large enough effect; an effect the other way counts as inactive or inconclusive;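 note: rhodamine fluorescence freed from ubiquitin-rhodamine substrate followed over time; top concentration of the series differs between compounds; nearly all actives have a fitted effect of over 35% in size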)
# Sequence of Ubiquitin carboxyl-terminal hydrolase 1 (Homo sapiens) (O94782 whole entry, looked up): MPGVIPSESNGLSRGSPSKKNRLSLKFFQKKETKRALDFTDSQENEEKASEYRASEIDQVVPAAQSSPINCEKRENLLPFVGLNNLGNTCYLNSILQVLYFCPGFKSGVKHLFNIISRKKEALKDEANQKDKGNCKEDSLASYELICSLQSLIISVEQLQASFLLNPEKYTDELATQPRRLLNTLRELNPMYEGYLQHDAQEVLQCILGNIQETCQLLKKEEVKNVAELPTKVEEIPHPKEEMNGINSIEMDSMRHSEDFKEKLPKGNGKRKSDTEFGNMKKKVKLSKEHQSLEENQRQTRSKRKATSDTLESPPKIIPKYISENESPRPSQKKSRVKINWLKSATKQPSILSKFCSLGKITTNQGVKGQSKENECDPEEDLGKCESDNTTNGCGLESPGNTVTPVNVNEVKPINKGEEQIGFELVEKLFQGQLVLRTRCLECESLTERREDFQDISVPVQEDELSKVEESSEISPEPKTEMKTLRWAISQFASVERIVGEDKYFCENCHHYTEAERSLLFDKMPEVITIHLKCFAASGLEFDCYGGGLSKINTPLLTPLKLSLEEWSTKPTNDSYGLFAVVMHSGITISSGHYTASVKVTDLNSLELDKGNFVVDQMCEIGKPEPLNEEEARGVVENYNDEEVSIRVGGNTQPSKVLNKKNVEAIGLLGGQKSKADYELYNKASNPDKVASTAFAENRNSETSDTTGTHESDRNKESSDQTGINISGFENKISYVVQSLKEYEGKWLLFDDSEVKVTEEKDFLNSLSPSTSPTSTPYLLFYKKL
# How it was run: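 Enzyme-free wells gave the negative control, while test wells held 1nM USP1/UAF1 preincubated with compound for 15 min at room temperature. Ub-Rho at 150nM final started the reaction, and fluorescence at 480/540 nm was recorded kinetically.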
# [15] = measured here: cell count channel max response
# [16] = measured here: lipid channel max response
smiles,measurement,setting,value
O=C(NC[C@@H](O)CO)c1c(I)c(C(=O)NC[C@@H](O)CO)c(I)c(N(CCO)C(=O)CO)c1I,outcome,[1],inactive
same,Potency,[2],inactive
same,"activity change, negative = inhibition",[3],-8.22% (inactive)
same,outcome,[4],inactive
same,Potency,[5],> 20.6 µM (inactive)
same,Potency,[6],inactive
same,outcome,[7],inactive
same,"activity change, negative = inhibition",[8],-2.29% (inactive)
same,max response,[8]; [15],-1.01%
same,max response,[8]; [16],-0.682%
same,Potency,[9],inactive
same,outcome,[10],inactive
same,Potency,[11],inactive
same,"activity, negative = inhibition",[12]; parasite line A,7.51% (inactive)
same,"activity, negative = inhibition",[12]; parasite line B,8.28% (inactive)
same,Potency,C2A,inactive
same,Potency,CP217,inactive
same,Potency,CP250,inactive
same,Potency,FAB9,inactive
same,Potency,JCK,inactive
same,Potency,SC27B,inactive
C[C@@H]1CCc2cc(F)cc3c(=O)c(C(=O)O)cn1c23,outcome,[1],inactive
same,Potency,[2],12.6 µM (active)
same,"activity change, negative = inhibition",[3],7.91% (inactive)
same,outcome,[4],inactive
same,Potency,[13],> 20.6 µM (inactive)
same,Potency,[6],inactive
same,outcome,[7],inactive
same,"activity change, negative = inhibition",[8],-0.0799% (inactive)
same,max response,[8]; [15],-3%
same,max response,[8]; [16],-1.83%
same,Potency,[14],inactive
CCC[C@H]1C[C@H](C(=O)N[C@H]([C@@H]2O[C@H](SC)[C@@H](O)[C@H](O)[C@@H]2O)[C@H](C)O)N(C)C1,outcome,[1],inactive
same,Potency,[2],inactive
same,"activity change, negative = inhibition",[3],-5.24% (inactive)
same,outcome,[4],inactive
same,Potency,[13],> 20.6 µM (inactive)
same,Potency,[6],inactive
same,outcome,[7],inactive
same,"activity change, negative = inhibition",[8],0.0766% (inactive)
same,max response,[8]; [15],-10.3%
same,max response,[8]; [16],-10.9%
same,Potency,[14],inactive
C#C[C@]1(O)CC[C@@H]2[C@H]3CCc4cc(OC)ccc4[C@@H]3CC[C@@]21C,outcome,[1],inactive
same,Potency,[2],0.501 µM (active)
same,"activity change, negative = inhibition",[3],-23.4% (inactive)
same,outcome,[4],inactive
same,Potency,[5],> 20.6 µM (inactive)
same,Potency,[13],> 20.6 µM (inactive)
same,Potency,[6],inactive
same,outcome,[7],inactive
same,"activity change, negative = inhibition",[8],-2.31% (inactive)
same,max response,[8]; [15],-15.5%
same,max response,[8]; [16],-16.7%
same,Potency,[14],inactive
Cc1ccccc1N1C(=O)c2cc(S(N)(=O)=O)c(Cl)cc2N[C@H]1C,outcome,[1],inactive
same,Potency,[2],inactive
same,"activity change, negative = inhibition",[3],1.02% (inactive)
same,outcome,[4],inactive
same,Potency,[13],> 20.6 µM (inactive)
same,outcome,[7],inactive
same,"activity change, negative = inhibition",[8],0.988% (inactive)
same,max response,[8]; [15],-3.14%
same,max response,[8]; [16],-3.66%
same,Potency,[14],inactive
COc1ccc2nccc(C(=O)O)c2c1,outcome,[1],inactive
same,Potency,[2],inactive
same,"activity change, negative = inhibition",[3],-15.8% (inactive)
same,outcome,[4],inactive
same,Potency,[5],> 20.6 µM (inactive)
same,Potency,[13],> 20.6 µM (inactive)
same,Potency,[6],inactive
same,outcome,[7],inactive
same,"activity change, negative = inhibition",[8],2.98% (inactive)
same,max response,[8]; [15],-10.5%
same,max response,[8]; [16],-9.32%
C[C@@]12CC[C@@H]3c4ccc(O)cc4CC[C@H]3[C@H]1C[C@@H](O)[C@H]2O,outcome,[1],inactive
same,Potency,[2],inactive
same,"activity change, negative = inhibition",[3],-13% (inactive)
same,outcome,[4],inactive
same,Potency,[5],> 20.6 µM (inactive)
same,Potency,[13],> 20.6 µM (inactive)
same,outcome,[7],inactive
same,"activity change, negative = inhibition",[8],-1.89% (inactive)
same,max response,[8]; [15],-5.07%
same,max response,[8]; [16],-7.07%
same,Potency,[14],inactive
CC(=O)[C@@H]1CC[C@@H]2[C@@H]3C[C@H](C)C4=CC(=O)CC[C@@]4(C)[C@H]3[C@H](O)C[C@]21C,outcome,[1],inactive
same,Potency,[2],inactive
same,"activity change, negative = inhibition",[3],-5.99% (inactive)
same,outcome,[4],inactive
same,Potency,[5],0.0015 µM (active)
same,Potency,[6],inactive
same,outcome,[7],inactive
same,"activity change, negative = inhibition",[8],-5.46% (inactive)
same,max response,[8]; [15],-5.95%
same,max response,[8]; [16],-15.5%
same,Potency,[14],inactive
same,Potency,[9],inactive
same,outcome,[10],inactive
same,Potency,[11],inactive
same,"activity, negative = inhibition",[12]; parasite line A,0.756% (inactive)
same,"activity, negative = inhibition",[12]; parasite line B,-6.03% (inactive)
same,Potency,C2A,inactive
same,Potency,CP217,inactive
same,Potency,CP250,inactive
same,Potency,FAB9,inactive
same,Potency,JCK,inactive
same,Potency,SC27B,inactive
